High-throughput results deposited in PubChem by National Center for Advancing Translational Sciences (NCATS).
Cycloheximide cs = counter-screen for Shiga toxin inhibitors: cycloheximide protein synthesis inhibition | cell reporter, cycloheximide protein synthesis inhibition counterscreen | max response, % | 300,000 compounds, 12% hits; in the data active = max response mostly above about 13%, no sharp cut-off; inactive = mostly below about 14%; also: read at 38.3 µM for the half of the compounds with a filed dose
SARS PLpro yeast = SARS-CoV PLP inhibition in yeast; S. cerevisiae expressing SARS-CoV PLpro, growth rescue; Potency, µM (doses to about 32.9 µM), usual class: activators; 330,000 compounds, 0.19% hits; AID 485353; calls by dose curve; also: nearly all actives have a fitted effect of over 55% in size
NS1 inh = inhibitors of influenza NS1 protein function; Potency, µM (highest dose often 46.1 µM); 270,000 compounds, 0.4% hits; calls by dose curve; also: actives are rising curves; nearly all actives have a fitted effect of over 50% in size
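Recovery from NS1-induced slow growth read by OD600 in budding yeast switched to galactose assay medium (pH 6.0, -URA) at 1:100 dilution. Compound 23 nl per well; the matching strain lacking NS1 serves as control.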
Pf growth 48h = inhibits P. falciparum growth in the first generation, 48 h; P. falciparum luciferase growth in erythrocytes, 48 h; Potency, µM (titrated, usually from 28.7 µM), usual class: inhibitors; 310,000 compounds, 5.9% hits
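Erythrocytes infected with P. falciparum carrying an integrated firefly luciferase reporter (2% hematocrit, 0.1% parasitemia final) were exposed to compounds in RPMI 1640 with 0.5% Albumax at 37 C, 5% CO2. Growth inhibition was scored as reduced luminescence.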
Pf growth 96h = inhibits malaria parasite growth, 96 h | AID 504834 | P. falciparum luciferase reporter growth, 96 h | 320,000 compounds, 6.9% hits | Potency, µM (top dose mostly 28.7 µM), most hits filed as inhibitors
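Cell-based qHTS: luciferase-tagged P. falciparum in erythrocytes (2% hematocrit, 0.05% parasitemia final) incubated with compounds for 96 hours, 37 C, 5% CO2; luciferase detection reagent then added and luminescence measured.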
Shiga inhibitor = Shiga toxin inhibition; Vero cells, Shiga toxin protein synthesis inhibition reporter; inhibition, % at 38.7 µM; 290,000 compounds, 9.2% hits; AID 2315; in the data active = inhibition mostly above about 28%, no sharp cut-off; inactive = mostly below about 43%
A number is an active result; . = inactive; ? = inconclusive; / = no result shown; [ ] = another dose, or the depositor's remark. Shown are actives, neighbours in structure and some others; about 21% of the full set was active somewhere. Unless noted, calls follow the shape of the dose curve; as a rule, active = well fitted inhibition curve with a large enough effect; inconclusive = small, poorly fitted or top-dose-only effect, or another doubt; inactive = no such curve, though single readings can be large or run the other way.

SMILES	Cycloheximide cs	SARS PLpro yeast	NS1 inh	Pf growth 48h	Pf growth 96h	Shiga inhibitor
OC(COC(c1ccccc1)c1ccccc1)CN1CCN(c2ccccn2)CC1 (stereo not given)	.	.	.	?	?	.
O=c1nc2n(c3ccccc13)Cc1ccccc1-2	.	.	.	.	.[5.75 µM]	.
Cc1ccccc1S(=O)(=O)Cc1ccc(C(=O)NCc2ccccc2)o1	.	.	.	.	?	.
COc1ccc(/C=C(\NC(=O)c2ccccc2)C(=O)N2CCCCC2)cc1OC	.	.	.	.	.	.
N/C(=N\OC(=O)CCCCCN1C(=O)c2ccccc2C1=O)c1ccccc1	37	.	.	.	.	71
O=C(NC(=S)NCCc1ccccc1)c1ccccc1F	41.1	.	.	.	.	94.4
C/C(=N\NC(=O)COc1ccc(C)cc1C(C)C)c1ccc(-n2ccnc2)cc1	17	.	.	?	?	.
CC(=O)Nc1nn(C)c2nc3cc(C)ccc3cc12	.	.	.	.	.	.
CC1=NN(c2ccccc2)C(=O)/C1=C/N(C)C	.	.	.	.	.	.
COc1cc([C@@H]2[C@H]3CNCC=C3C(C#N)=C(N)C2(C#N)C#N)ccc1OC(C)C	.	.	.	13µM	.	.
CCn1nc(C(=O)OCC(=O)N2CC(=O)Nc3ccccc32)c2ccccc2c1=O	.	.	/	.	.	.
CCN(CC(=O)Nc1c(F)cccc1F)C(=O)COc1ccc2c(C)cc(=O)oc2c1	.	.	.	.	.	.
CCOc1ccc(N2C(=O)S/C(=C\c3cccn3C)C2=O)cc1	.	.	.	3.29µM	2.94µM	.
O=C1CSC(c2ccc(F)cc2)N1c1c(F)cccc1F (stereo not given)	21	.	.	.	.	.
Cc1cccc(C)c1NC(=O)CSc1nnc(Cn2nnc(-c3ccccc3)n2)n1-c1ccccc1	.	.	.	9.3µM	.	.
CCn1nnc(NC(=O)c2ccc(C(C)(C)C)cc2)n1	36	.	.	2.9µM	.[5.75 µM]	.
Cc1ccc(O)c(N=Cc2cccs2)c1	29	.	.	?	.	38
COc1ccc(-c2cccc(C(=O)N3CCOCC3)c2)cc1	30	.	.	.	.	57
CCCN(CCC)CCN1C(=O)C2C(C(=O)Nc3cccc(SC)c3)C3C=CC2(O3)C1C(=O)NC1CCCCC1 (stereo not given)	.	.	.	3.7µM	.	.
CS(=O)(=O)N(CC(=O)Nc1ccccc1C(=O)N1CCCC1)c1ccc2c(c1)OCO2	.	.	/	.	.	.
Cc1c(C(=O)NCCc2ccc3c(c2)OCCO3)oc2ccccc12	.	.	.	/	.	.
Cc1ccc(-c2nnn(CC(=O)N(CC(=O)NCc3ccccc3)c3cccc(C)c3C)n2)o1	.	.	.	14.7µM	?	.
Cc1nc2nc(NC(=O)c3ccco3)[nH]n2c(=O)c1C	.	.	.	.	?	.
Nc1nnnn1/N=C/c1cccc(Oc2ccccc2)c1	.	.	.	.	7.38µM	.
Cc1ccccc1-n1c(=O)cc(N2CCN(Cc3ccccc3)CC2)[nH]c1=O	.	.	.	.	.	.
SMILES	Cycloheximide cs	SARS PLpro yeast	NS1 inh	Pf growth 48h	Pf growth 96h	Shiga inhibitor
Brc1ccc(-c2csc(/N=C/N3CCOCC3)n2)cc1	36	.	.	.	.	.
COC(=O)c1ccc(OCC(O)CN2CCN(CC(O)COc3ccc(C(=O)OC)cc3)CC2)cc1 (stereo not given)	.	.	.	?	.	.
CCN(CC)CC(O)CN1c2ccccc2Sc2ccccc21 (stereo not given)	.	.	.	.	?	.
NS(=O)(=O)c1ccc(NC(=O)CSc2ccc3ccccc3n2)cc1	.	.	.	/	.	.
CC(=O)Nc1ccc(NC(=O)CCn2nnc3ccccc32)cc1	.	.	.	9.3µM	.	.
O=[N+]([O-])c1cccc(S(=O)(=O)Nc2cccc(-c3ccc(N4CCCC4)nn3)c2)c1	/	.	/	?	6.6µM	/
COc1ccc(CC(=O)N/N=C(\C)c2cccs2)cc1	.	.	.	.	.	.
O=C(CSc1nnc2ccc(-c3cccnc3)nn12)Nc1ccc(F)cc1	/	.	/	.	?	/
CCOc1cc(N2CCOCC2)c(OCC)cc1NC(=O)c1ccc(C)cc1	.	.	/	?	.	.
Cc1ccc(/C=N/n2c(C)nnc2C)s1	.	.	.	.	.	.
COc1cc(/C=N/NC(=O)c2cccs2)ccc1O	52	.	.	.	.	97
O=C1CSC(c2ccc([N+](=O)[O-])cc2)N1c1ccccc1 (stereo not given)	.	.	.	/	?	.
COc1ccc(/C=C/C(=O)NC2=NCCS2)cc1OC	37.8	.	.	.	.	69.7
COCC1CCN(C(=O)c2cc(COc3ccc(C)c(C)c3)on2)C1 (stereo not given)	.	.	.	.	?	.
CCC(CC)c1nnc(NC(=O)C2CCCO2)s1 (stereo not given)	18.6	.	/	.	?	.
CCCCn1c(N)c(N(CC(C)C)C(=O)c2cc(C)oc2C)c(=O)[nH]c1=O	.	.	.	.	?	.
O=Cc1ccc(C(=O)OCC(=O)Nc2ccc(F)cc2F)cc1	.	.	.	.	.	.
CCN(CC)CCN1C(=O)c2oc3ccccc3c(=O)c2C1c1ccc(F)cc1 (stereo not given)	.	.	.	2.9µM	9.3µM	.
COc1ccc(C2CC(c3cccs3)=NN2S(C)(=O)=O)cc1OC (stereo not given)	.	.	.	.	.	.
COc1ccc(/C=N/NC(=O)c2ccc(COc3cccc4cccnc34)cc2)cc1O	13	.	.	?	?	32
COc1cccc(CCNC(=O)C2CCC(=O)N(C3CC3)C2)c1OC (stereo not given)	.	.	.	.	.	.
COC(=O)N/N=C/c1ccc([N+](=O)[O-])o1	.	.	.	13.1µM	11.7µM	.
CC(=O)c1ccc(OC(=O)N(C)c2ccccc2)cc1	36	.	.	.	.	66
COc1ccc(C)cc1S(=O)(=O)N(C)CC(=O)N1CCCC1	.	.	.	.	11.7µM	/
COc1ccccc1NC(=O)Nc1nc(CC(=O)Nc2cccc(F)c2)cs1	/	.	/	4.1µM	2.1µM	/
SMILES	Cycloheximide cs	SARS PLpro yeast	NS1 inh	Pf growth 48h	Pf growth 96h	Shiga inhibitor
N=c1occ(C(=O)c2cc(F)ccc2O)cc1C(=O)NC1CCCCC1	.	.	/	?	?	.
O=C(Nc1nc2c(s1)CCCC2)c1ccc(Br)o1	23	.	.	.	.	73
Cc1ccc(OCC(=O)NCCNC(=O)c2ccncc2)cc1C	.	.	.	.	?	.
O=C(NCCc1ccccn1)c1ccc2nc(Cc3ccccc3F)oc2c1	62	.	.	.	.	105
CCOC(=O)c1ccc(CSc2nnc(N)s2)cc1	39	.	.	.	.	92
COc1ccccc1-n1c(SCC(=O)c2ccc(O)cc2O)nc2cc([N+](=O)[O-])ccc21	.	.	.	.	?	.
NNC(=O)c1ncoc1-c1ccc(Cl)cc1	.	.	.	.	.	.
